# About 7,900 targets were measured; listed, in parts, are those with a hit and a random draw of the rest. About 0.6% of all pairs of compound and target were hits. A number with no mark means an inactive call.
# What was measured:
# Assay in all cases: log2 fold change, soluble protein after heating vs DMSO (PISA); higher = thermal stabilisation; K562 cells, 10 uM, 30 min; active = over 0.2 and 3.5 SD of the protein, either way, in both replicates (recomputed)
# [1] = compound: Cc1ccc(NC(=O)c2ccc(CN3CC[C@H](N(C)C)C3)c(C(F)(F)F)c2)cc1Nc1nccc(-c2cncnc2)n1 [bafetinib]
# Procedure, shortened: (§1)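 Thermal stability values are relative to control samples and come from duplicates. They are expressed as log2 fold changes. For measurement, K562 cells (2×10^6 cells/mL) received 10 μM compound for 30 min, and aliquots were heated for 3 min over 48°C-58°C, pooled, and extracted at 4°C in PBS with 0.5% NP-40. Soluble protein, the supernatant after 21,000xg for 90 min, was quantified by TMTpro 16plex LC-MS/MS with equalised channel sums.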
# [2] = compound: Cc1cn(-c2cc(NC(=O)c3ccc(C)c(Nc4nccc(-c5cccnc5)n4)c3)cc(C(F)(F)F)c2)cn1 [nilotinib]
# Procedure, shortened: as §1
# [3] = compound: Cc1nc(Nc2n[nH]c3c2CN(C(=O)N[C@H](CN(C)C)c2ccccc2)C3(C)C)c2sccc2n1
# Procedure, shortened: as §1
# [4] = compound: Cc1ncc(-c2ccnc(Nc3ccc(S(C)(=O)=O)cc3)n2)n1C(C)C
# Procedure, shortened: as §1
# [5] = compound: Cn1cc(-c2ccc3c(c2)CCN3C(=O)Cc2cccc(C(F)(F)F)c2)c2c(N)ncnc21
# Procedure, shortened: as §1
# [6] = compound: Cn1cc(-c2ccc3nnc(C(F)(F)c4ccc5ncccc5c4)n3n2)cn1
# Procedure, shortened: as §1
# [7] = compound: FC(F)(F)c1ccc(/C=C/c2nc(COc3ccc(CCCCn4ccnn4)cc3)co2)cc1 [mubritinib]
# Procedure, shortened: as §1
# [8] = compound: NC(=O)Nc1cc(-c2cccc(F)c2)sc1C(=O)N[C@H]1CCCNC1
# Procedure, shortened: as §1
# [9] = compound: NC1(c2ccc(-c3nc4ccn5c(=O)[nH]nc5c4cc3-c3ccccc3)cc2)CCC1
# Procedure, shortened: as §1
# [10] = compound: NCC(=O)Nc1ccc(-n2nc(C(F)(F)F)cc2-c2ccc3c(ccc4ccccc43)c2)cc1
# Procedure, shortened: as §1
# [11] = compound: Nc1ccccc1NC(=O)c1ccc(CNC(=O)OCc2cccnc2)cc1 [entinostat]
# Procedure, shortened: as §1
# [12] = compound: O=C(O)c1ccc2c(c1)nc(Nc1cccc(Cl)c1)c1ccncc12 [silmitasertib]
# Procedure, shortened: as §1
# [13] = compound: Cc1cccc(CC(=O)N2CCc3c2ccc(-c2cn(C)c4ncnc(N)c24)c3F)n1
# Procedure, shortened: as §1
# [14] = compound: Cc1nc(Nc2ncc(C(=O)Nc3c(C)cccc3Cl)s2)cc(N2CCN(CCO)CC2)n1 [dasatinib]
# Procedure, shortened: as §1
# [15] = compound: Cn1cncc1[C@@](N)(c1ccc(Cl)cc1)c1ccc2c(c1)c(-c1cccc(Cl)c1)cc(=O)n2C [tipifarnib]
# Procedure, shortened: as §1
# [16] = compound: NC(=O)c1cnc(N[C@@H]2CCCC[C@@H]2N)nc1Nc1cccc(-n2nccn2)c1
# Procedure, shortened: as §1
# [17] = compound: O=C(CCCCCCC(=O)Nc1ccccc1)NO [vorinostat]
# Procedure, shortened: as §1
# [18] = compound: O=C(CCCCCCNC(=O)c1cnc(N(c2ccccc2)c2ccccc2Cl)nc1)NO [citarinostat]
# Procedure, shortened: as §1
# [19] = compound: c1cc(OCCN2CCCCC2)cc(-c2n[nH]c3ccc(-c4nnc[nH]4)cc23)c1
# Procedure, shortened: as §1
# [20] = compound: O=C1NC(=O)C(c2cnc3ccccn23)=C1c1cn2c3c(cc(F)cc13)CN(C(=O)N1CCCCC1)CC2
# Procedure, shortened: as §1
# UniProt Q9H6K1, sequence (Q9H6K1 whole entry, looked up): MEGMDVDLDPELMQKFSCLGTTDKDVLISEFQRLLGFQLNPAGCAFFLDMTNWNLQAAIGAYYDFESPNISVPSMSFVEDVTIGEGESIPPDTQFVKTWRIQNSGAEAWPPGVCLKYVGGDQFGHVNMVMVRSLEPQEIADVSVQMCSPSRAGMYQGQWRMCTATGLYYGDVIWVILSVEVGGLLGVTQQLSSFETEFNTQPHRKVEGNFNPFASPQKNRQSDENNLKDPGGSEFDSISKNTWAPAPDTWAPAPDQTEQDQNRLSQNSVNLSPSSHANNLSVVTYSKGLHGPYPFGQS
# UniProt P52333, sequence (P52333 whole entry, looked up): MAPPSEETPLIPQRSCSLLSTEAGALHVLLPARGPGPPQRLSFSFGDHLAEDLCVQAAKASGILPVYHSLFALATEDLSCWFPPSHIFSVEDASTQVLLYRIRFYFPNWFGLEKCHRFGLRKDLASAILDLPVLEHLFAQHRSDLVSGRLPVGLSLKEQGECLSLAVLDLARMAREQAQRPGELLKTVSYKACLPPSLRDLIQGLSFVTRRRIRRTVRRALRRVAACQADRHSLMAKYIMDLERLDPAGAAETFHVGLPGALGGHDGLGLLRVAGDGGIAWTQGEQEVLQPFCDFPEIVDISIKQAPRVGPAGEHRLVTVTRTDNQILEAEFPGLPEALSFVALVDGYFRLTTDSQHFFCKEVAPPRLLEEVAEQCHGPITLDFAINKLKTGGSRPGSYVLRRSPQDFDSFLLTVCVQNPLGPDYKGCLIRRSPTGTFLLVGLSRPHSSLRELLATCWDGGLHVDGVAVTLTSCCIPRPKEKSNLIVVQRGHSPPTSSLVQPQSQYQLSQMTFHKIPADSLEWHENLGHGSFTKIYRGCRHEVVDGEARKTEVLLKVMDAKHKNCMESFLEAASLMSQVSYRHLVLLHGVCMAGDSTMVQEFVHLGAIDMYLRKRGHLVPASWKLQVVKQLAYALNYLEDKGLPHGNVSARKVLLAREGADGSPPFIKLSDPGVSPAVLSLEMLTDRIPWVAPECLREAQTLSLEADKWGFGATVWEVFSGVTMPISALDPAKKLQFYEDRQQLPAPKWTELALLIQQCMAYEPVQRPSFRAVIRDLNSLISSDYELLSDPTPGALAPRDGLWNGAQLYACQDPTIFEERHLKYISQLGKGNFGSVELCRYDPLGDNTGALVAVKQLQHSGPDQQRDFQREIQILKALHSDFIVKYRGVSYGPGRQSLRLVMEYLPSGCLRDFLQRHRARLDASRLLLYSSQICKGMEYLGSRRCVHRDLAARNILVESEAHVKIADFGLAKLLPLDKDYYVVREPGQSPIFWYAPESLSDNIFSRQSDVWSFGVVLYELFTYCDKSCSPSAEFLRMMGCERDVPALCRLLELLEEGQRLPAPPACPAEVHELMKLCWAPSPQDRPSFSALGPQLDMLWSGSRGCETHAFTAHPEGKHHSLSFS
# UniProt Q15528, sequence (Q15528 whole entry, looked up): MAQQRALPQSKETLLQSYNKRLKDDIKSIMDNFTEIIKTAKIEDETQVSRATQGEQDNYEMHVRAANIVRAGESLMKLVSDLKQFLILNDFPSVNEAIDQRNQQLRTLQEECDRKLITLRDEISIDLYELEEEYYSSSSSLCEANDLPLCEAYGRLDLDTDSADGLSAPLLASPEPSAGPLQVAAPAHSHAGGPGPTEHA
# UniProt Q96G25, sequence (Q96G25 whole entry, looked up): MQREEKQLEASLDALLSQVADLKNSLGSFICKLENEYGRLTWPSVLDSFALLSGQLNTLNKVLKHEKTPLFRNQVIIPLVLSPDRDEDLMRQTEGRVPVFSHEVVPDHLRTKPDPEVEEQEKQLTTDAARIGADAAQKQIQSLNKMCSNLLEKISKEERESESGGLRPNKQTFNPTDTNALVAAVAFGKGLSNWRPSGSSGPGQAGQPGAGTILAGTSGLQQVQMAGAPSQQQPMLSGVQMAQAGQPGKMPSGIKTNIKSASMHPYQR
# UniProt Q86UD3, sequence (Q86UD3 whole entry, looked up): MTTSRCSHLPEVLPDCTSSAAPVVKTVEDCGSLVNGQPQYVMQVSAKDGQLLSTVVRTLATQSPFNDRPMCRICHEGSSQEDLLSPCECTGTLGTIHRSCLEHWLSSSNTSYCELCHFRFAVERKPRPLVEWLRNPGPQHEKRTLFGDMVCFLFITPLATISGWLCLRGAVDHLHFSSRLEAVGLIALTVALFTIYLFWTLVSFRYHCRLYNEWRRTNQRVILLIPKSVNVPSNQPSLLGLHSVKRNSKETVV
# UniProt O00214, sequence (O00214 whole entry, looked up): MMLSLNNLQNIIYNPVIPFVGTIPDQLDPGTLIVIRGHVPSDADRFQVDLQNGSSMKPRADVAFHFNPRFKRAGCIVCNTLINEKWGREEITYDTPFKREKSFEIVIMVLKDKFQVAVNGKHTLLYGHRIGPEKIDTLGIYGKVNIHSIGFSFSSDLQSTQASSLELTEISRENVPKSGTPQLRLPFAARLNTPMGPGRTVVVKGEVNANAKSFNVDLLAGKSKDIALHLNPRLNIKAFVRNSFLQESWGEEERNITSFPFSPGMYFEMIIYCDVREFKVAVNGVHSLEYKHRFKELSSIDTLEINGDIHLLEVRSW
# UniProt Q86VI4, sequence (Q86VI4 whole entry, looked up): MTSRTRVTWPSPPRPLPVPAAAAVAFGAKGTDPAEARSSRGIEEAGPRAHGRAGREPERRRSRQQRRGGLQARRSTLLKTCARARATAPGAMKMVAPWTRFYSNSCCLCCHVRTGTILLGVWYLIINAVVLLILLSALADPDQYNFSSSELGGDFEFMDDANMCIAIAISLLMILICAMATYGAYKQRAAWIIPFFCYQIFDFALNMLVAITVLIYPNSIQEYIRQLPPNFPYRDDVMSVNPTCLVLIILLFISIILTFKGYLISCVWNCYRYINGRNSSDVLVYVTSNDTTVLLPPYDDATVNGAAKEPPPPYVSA
# UniProt Q96GX5, sequence (Q96GX5 whole entry, looked up): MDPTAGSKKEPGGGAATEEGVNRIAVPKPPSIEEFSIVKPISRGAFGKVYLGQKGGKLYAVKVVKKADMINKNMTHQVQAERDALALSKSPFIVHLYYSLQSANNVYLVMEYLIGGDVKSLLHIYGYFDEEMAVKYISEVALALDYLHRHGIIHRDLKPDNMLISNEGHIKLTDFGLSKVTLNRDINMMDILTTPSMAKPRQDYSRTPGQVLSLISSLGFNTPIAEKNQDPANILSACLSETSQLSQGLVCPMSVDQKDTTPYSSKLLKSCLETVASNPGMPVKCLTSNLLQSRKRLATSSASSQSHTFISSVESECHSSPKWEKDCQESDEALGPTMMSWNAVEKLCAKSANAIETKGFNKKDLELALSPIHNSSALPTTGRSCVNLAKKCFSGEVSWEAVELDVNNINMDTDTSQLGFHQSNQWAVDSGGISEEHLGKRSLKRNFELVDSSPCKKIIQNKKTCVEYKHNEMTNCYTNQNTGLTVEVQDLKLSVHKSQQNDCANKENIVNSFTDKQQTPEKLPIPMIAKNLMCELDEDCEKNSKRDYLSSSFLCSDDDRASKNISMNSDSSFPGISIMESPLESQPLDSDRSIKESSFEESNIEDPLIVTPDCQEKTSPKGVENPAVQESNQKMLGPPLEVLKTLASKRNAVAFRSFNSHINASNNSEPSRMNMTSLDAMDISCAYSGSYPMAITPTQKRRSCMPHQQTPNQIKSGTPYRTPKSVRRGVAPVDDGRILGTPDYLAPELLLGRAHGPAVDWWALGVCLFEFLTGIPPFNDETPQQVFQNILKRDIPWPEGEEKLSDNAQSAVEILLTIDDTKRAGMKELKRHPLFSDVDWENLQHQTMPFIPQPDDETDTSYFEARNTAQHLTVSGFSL
# UniProt Q92551, sequence (Q92551 whole entry, looked up): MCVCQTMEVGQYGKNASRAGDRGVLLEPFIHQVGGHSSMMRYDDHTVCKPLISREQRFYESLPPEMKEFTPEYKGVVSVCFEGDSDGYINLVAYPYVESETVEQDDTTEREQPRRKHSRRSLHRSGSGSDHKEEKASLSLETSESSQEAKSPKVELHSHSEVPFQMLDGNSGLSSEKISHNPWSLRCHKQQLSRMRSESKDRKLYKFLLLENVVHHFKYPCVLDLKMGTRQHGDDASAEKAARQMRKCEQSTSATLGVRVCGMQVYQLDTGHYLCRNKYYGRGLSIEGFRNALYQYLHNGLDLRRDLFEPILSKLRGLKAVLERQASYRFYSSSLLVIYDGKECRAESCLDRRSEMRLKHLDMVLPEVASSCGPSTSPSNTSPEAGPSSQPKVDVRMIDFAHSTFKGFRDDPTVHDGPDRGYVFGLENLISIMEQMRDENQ
# UniProt Q96LU5, sequence (Q96LU5 whole entry, looked up): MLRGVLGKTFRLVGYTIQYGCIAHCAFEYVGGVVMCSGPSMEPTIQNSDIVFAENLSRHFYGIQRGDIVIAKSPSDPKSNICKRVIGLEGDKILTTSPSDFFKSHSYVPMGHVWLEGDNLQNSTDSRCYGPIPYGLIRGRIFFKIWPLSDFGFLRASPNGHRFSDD
# UniProt A4D2B0, sequence (A4D2B0 whole entry, looked up): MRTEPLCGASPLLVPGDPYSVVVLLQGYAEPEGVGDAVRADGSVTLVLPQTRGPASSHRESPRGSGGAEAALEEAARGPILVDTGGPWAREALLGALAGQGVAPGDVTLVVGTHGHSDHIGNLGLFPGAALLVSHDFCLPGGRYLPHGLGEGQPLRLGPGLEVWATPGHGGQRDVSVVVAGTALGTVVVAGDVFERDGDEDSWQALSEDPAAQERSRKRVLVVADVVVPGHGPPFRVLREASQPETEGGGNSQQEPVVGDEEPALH
# UniProt P13473, sequence (P13473 whole entry, looked up): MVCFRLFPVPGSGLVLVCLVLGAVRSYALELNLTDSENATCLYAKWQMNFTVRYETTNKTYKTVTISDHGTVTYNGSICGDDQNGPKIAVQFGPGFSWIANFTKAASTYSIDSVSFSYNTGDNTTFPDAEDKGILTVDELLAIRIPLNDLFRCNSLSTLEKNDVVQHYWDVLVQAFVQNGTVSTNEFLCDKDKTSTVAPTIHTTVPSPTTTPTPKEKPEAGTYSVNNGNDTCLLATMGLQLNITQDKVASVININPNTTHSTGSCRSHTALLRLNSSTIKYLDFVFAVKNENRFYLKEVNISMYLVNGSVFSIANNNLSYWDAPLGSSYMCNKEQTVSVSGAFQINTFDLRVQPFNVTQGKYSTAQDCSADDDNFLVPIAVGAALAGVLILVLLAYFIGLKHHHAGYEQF
Target,log2 fold change [1],log2 fold change [2],log2 fold change [3],log2 fold change [4],log2 fold change [5],log2 fold change [6],log2 fold change [7],log2 fold change [8],log2 fold change [9],log2 fold change [10],log2 fold change [11],log2 fold change [12],log2 fold change [13],log2 fold change [14],log2 fold change [15],log2 fold change [16],log2 fold change [17],log2 fold change [18],log2 fold change [19],log2 fold change [20]
IKZF1 isoform 2 (UniProt Q13422),-0.217,0.101,-0.018,0.043,-0.026,0.015,-0.024,0.06,-0.109,0.036,-0.006,0.063,–,–,–,–,–,–,–,–
MBLAC1 (UniProt A4D2B0),-0.017,–,–,–,0.086,-0.125,-0.045,–,-0.179,0.242,–,-0.082,0.065,-0.129,0.094,-0.031,-0.021,0.01,-0.067,–
LMBR1 isoform 3 (UniProt Q8WVP7),-0.182,–,–,–,0.093,-0.143,0.063,0.047,-0.104,-0.048,0.071,0.014,0.007,0.012,-0.044,-0.11,-0.016,–,–,-0.141
MARK2 (UniProt E9PC69),0.116,-0.007,-0.451,-0.031,-0.038,-0.088,–,-0.513,–,-0.213,0.101,–,–,-0.158,-0.215,-0.401,–,0.024,-0.28,0.082
LAMP2 isoform 2 (UniProt P13473),-0.014,0.018,-0.009,0,0.005,–,0.003,–,-0.321,-0.132,–,0.003,-0.014,-0.047,0.126,-0.1,-0.113,0.061,-0.275,0.027
ILRUN (UniProt Q9H6K1),-0.05,-0.01,-0.086,0.258 (active),-0.013,-0.039,0.029,-0.213,-0.128,-0.025,0.024,0.014,–,-0.08,-0.023,-0.09,–,0.027,-0.01,-0.059
IL27RA (UniProt Q6UWB1),-0.098,0.086,-0.06,-0.006,-0.039,-0.109,0.005,-0.077,-0.116,-0.123,0.016,0.009,–,0.055,0.159,-0.091,–,0.082,-0.172,0.154
MED12 isoform 2 (UniProt Q93074),-0.112,-0.038,0.068,-0.058,–,0.003,-0.103,0.022,-0.191,–,0.066,0.016,0.044,-0.24,-0.071,-0.455,0.22,0.181,-0.311,-0.005
MED8 isoform 2 (UniProt Q96G25),-0.026,0.016,-0.015,-0.171,-0.086,0.013,-0.059,0.048,0.038,0.303,-0.107,0.079,–,0.034,0.012,0.2,–,0.035,-0.092,-0.043
JAK3 (UniProt P52333),-0.013,-0.01,0.082,-0.02,-0.019,0.044,-0.061,0,-0.045,-0.102,-0.019,-0.003,-0.056,-0.028,0.052,–,-0.048,–,–,0.002
LAPTM4B (UniProt Q86VI4),0.024,–,–,–,–,–,0.017,-0.109,0.116,–,-0.126,0.025,-0.137,–,–,–,-0.064,0.092,-0.178,–
IMMP1L (UniProt Q96LU5),-0.024,-0.044,0.059,0.03,0.068,0.071,0.048,-0.062,-0.103,-0.037,0.005,-0.132,–,0.098,0.02,-0.055,–,0.044,0.017,-0.088
KIF3B (UniProt O15066),0.007,–,–,–,0.002,-0.048,0.115,-0.016,-0.091,-0.128,-0.016,-0.086,0.122,-0.06,-0.07,-0.029,-0.179,0.053,0.215,-0.112
IP6K1 (UniProt Q92551),0.02,–,–,–,0.024,0.116,0.137,-0.039,-0.457,–,0.089,-0.059,0.033,-0.361,-0.038,-0.253,0.138,-0.02,0.858 (active),-0.048
MASTL (UniProt Q96GX5),0.143,0.014,0.002,0.021,-0.052,0.276,-0.093,0.123,0.144,-0.004,0.053,0.123,–,-0.105,–,-0.018,–,-0.018,0.002,0.039
MED22 (UniProt Q15528),-0.137,0.019,-0.048,-0.011,0.102,0.059,-0.043,0.042,0.064,0.023,0.049,-0.01,–,-0.009,–,0.029,–,-0.243,0.322 (active),-0.074
LGALS8 isoform 2 (UniProt O00214),0.107,–,–,–,-0.253,–,-0.186,-0.053,0.179,0.055,0.091,0.147,0.079,0.013,–,-0.096,0.078,0.051,-0.129,0.121
MARCHF3 (UniProt Q86UD3),0.109,0.156,0.15,0.036,–,–,–,0.169,–,–,-0.038,–,–,–,0.001,–,–,-0.133,-0.26,-0.014
ING5 (UniProt Q8WYH8),–,–,–,–,0.164,–,0.206,–,-0.042,–,–,-0.013,–,–,0.045,–,–,0.115,-0.008,–
ILF3 (UniProt Q12906),0.084,-0.065,0.167,0.364,–,–,-0.074,0.013,0.331,–,0.058,0.181,–,–,–,–,–,-0.134,-0.218,0.174
ITPRID2 (UniProt P28290),–,–,–,–,–,-0.032,–,–,–,-0.059,–,–,–,–,-0.056,–,–,-0.029,0.211,-0.208

# — the supplement of paper PMC10849652
